# From PubChem BioAssay
# SMN2 splice enh: enhancers of SMN2 splice variant expression. AID 1458. HEK293 SMN2-luciferase splicing reporter, luminescence, 30-36 h. 210,000 compounds, 2.8% hits. Potency, µM (highest dose often 46.1 µM), most hits filed as activators; further: nearly all actives have a fitted effect of over 55% in size
#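 HEK293 cells carry an SMN2 […]–luciferase reporter in which exon 7 inclusion puts luciferase in frame. Cells were plated 10-12 h before compound addition, then incubated 30-36 h at 37C. ONE-Glo luminescence was read; sodium butyrate at 4.5 mM final served as control.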
# NPC1 promoter act: activates the NPC1 promoter. Huh7 NPC1 promoter luciferase reporter, 24 h. Potency, µM (top dose mostly 9.22 µM), usual class: activators. 320,000 compounds, 2.4% hits. AID 485313; further: nearly all actives have a fitted effect of over 60% in size
#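 Luminescence from an NPC1 promoter-driven luciferase reporter in stably transfected Huh7 cells was measured after 24 h compound treatment at 37 °C, followed by 10 min ambient incubation with luciferase detection reagent.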
# ELG1 genotoxic: genotoxicity induction in ELG1-luciferase HEK293T cells | HEK293T ELG1-luciferase reporter, luminescence, 16 h | Potency, µM (titrated, usually from 46 µM), usual class: activators | AID 504466 | 330,000 compounds, 1.3% hits; further: nearly all actives have a fitted effect of over 60% in size
#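 Quantitative HTS format in 1536-well plates. HEK293T ELG1-luciferase reporter cells receive test compound and are incubated 16 hr at 37 °C, 5% CO2; ONE-Glo added, 30 min room temperature, then luminescence read.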
# Rab9 promoter act: activators of Rab9 promoter | Huh7 Rab9 promoter-luciferase reporter, luminescence, 24 h | Potency, µM (highest dose often 9.22 µM), most hits filed as activators | 320,000 compounds, 2.8% hits; further: nearly all actives have a fitted effect of over 60% in size
#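 Steps: seed 1500 Huh7 Rab9-luc cells per well, rest 2 h at 37 °C; add compound in DMSO; incubate 24 h; add luciferase reagent, 10 min ambient; read luminescence.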
# FLuc modulator: counter-screen for miR-21 project: firefly luciferase inhibitors or activators; purified FLuc, Km substrates, luminescence inhibition; Potency, µM (series often up to 57.5 µM), usual class: inhibitors; 360,000 compounds, 6.9% hits; further: nearly all actives have a fitted effect of over 55% in size
# Target sequence (P08659 whole entry, looked up): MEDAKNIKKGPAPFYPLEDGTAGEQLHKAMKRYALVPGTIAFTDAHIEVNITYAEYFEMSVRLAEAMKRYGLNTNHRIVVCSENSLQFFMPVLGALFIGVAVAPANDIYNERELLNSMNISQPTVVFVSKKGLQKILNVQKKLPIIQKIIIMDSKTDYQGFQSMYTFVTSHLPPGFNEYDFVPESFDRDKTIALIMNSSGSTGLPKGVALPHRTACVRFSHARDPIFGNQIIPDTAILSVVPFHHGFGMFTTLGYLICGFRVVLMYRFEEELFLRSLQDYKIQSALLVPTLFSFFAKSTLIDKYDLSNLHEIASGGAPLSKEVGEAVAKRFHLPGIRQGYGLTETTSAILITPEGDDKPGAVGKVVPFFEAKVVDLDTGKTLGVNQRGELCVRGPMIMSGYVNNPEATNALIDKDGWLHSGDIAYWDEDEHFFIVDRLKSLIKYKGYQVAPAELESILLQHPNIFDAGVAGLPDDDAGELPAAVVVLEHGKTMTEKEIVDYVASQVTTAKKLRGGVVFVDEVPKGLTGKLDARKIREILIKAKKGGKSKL
#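 Purified P. pyralis luciferase, 10 nM final, with Km-level 10 uM D-luciferin and 10 uM ATP in 50 mM Tris acetate pH 7.5, 10 mM Mg acetate, 0.01% Tween-20, 0.05% BSA; 6-point qHTS titration about 60 µM downward; luminescence read.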
# A number is an active result; 0 = inactive; ? = inconclusive; - = not tested or not shown; [ ] = another dose, or the depositor's remark. Hits are enriched below; roughly 7.4% of the tested compounds scored in any of these assays. The call rests on the fitted dose curve; in most records, active means well fitted curve in the direction sought with a large enough effect; inconclusive means small, poorly fitted or top-dose-only effect, or another doubt; inactive means no such curve, though single readings can be large; an effect the other way counts as inactive or inconclusive.
SMILES,SMN2 splice enh,NPC1 promoter act,ELG1 genotoxic,Rab9 promoter act,FLuc modulator
Cc1ccc(-c2cc(C(=O)Nc3cc(C(=O)O)ccc3C)c3ccccc3n2)cc1,-,0,0,0,10.7µM
CN1CCN(c2ccc(NC(=O)COc3ccccc3)cc2Cl)CC1,-,4.47µM,?,3.98µM,21.3µM
CCCCn1c(SCC(=O)Nc2cccc(OC)c2)nc2ccsc2c1=O,-,-,-,-,0
COc1cc(NC(=O)CSc2nc3nc(C)c(Cc4ccccc4Cl)c(C)n3n2)cc(OC)c1,-,-,-,-,0
O=C(c1cc(-c2cccs2)on1)N1CCN(c2ccccc2)CC1,0,0,0,0,17µM
O=C(Nc1ccc2c(c1)CCC2)c1ccc(Cl)nc1,?,0,?,?,12µM
CN(C(=O)CSc1nncn2c1cc1occc12)c1ccccc1,-,-,-,-,0
Cc1cc(S(=O)(=O)Nc2ccc3c(c2)n(C)c(=O)n3C)ccc1F,0,0,?,0,0
O=C(CS(=O)(=O)c1nc(-c2ccc(Cl)cc2)cn1-c1ccccc1)Nc1cccc(Cl)c1,12.6µM,-,-,-,?
COc1cccc(/C=N/NC(=O)CNC(=O)CCc2ccccc2)c1O,-,0,?,0,9.5µM
CCc1ccc(NC(=O)C2CCN(c3nn4c(=O)cc(C)nc4s3)CC2)cc1,0,-,-,-,0
COc1ccc(OCCn2cc(C(=O)c3ccco3)c3ccccc32)cc1,0,-,-,-,0
CC(C)(C)NC(=O)CCCSc1nc2ccccc2s1,?,?,?,1.78µM,15.1µM
Fc1cccc(F)c1-c1nc(-c2ccncc2)no1,-,?,?,2µM,17µM
N#Cc1cc(-c2ccccc2)cnc1Sc1ccccc1,0,0,0,0,21µM
CCN(CC)S(=O)(=O)c1cccc(NC(=O)COc2ccc(Cl)cc2Br)c1,0,0,0,0,21µM
CCOc1ccc(S(=O)(=O)N2CCC(c3ccncc3)CC2)cc1,-,-,-,-,0
c1ccn(-c2ccc(-c3ccn[nH]3)cc2)c1,?,?,0,?,10.7µM
CCOc1ccc2nc(N3CCCCCC3)sc2c1,7.9µM,1.1µM,?,1µM,1.1µM
Nc1nn(-c2ccccc2)nc1C(=O)OCc1c(F)cccc1Cl,0,-,-,-,?
CCN(CC)c1ccc(/C=N/NC(=O)CNC(=O)/C=C/c2ccco2)cc1,-,0,0,0,24µM
CC(=O)Nc1nonc1NC(=O)c1ccc(C(C)(C)C)cc1,?,?,0,3.55µM,?
CCOc1ccccc1NC(=O)Cn1c(=O)n(C(C)C)c(=O)c2oc3ccccc3c21,-,-,-,-,0
O=C(N=Nc1c(O)[nH]c2ccccc12)c1ccc2c(c1)OCO2,11µM,2.2µM,?,0.56µM,0.6µM
Cc1cc(C)c(OCC(=O)N(Cc2ccco2)Cc2ccco2)c(C)c1,0,-,-,-,0
SMILES,SMN2 splice enh,NPC1 promoter act,ELG1 genotoxic,Rab9 promoter act,FLuc modulator
Cc1c(NC(=O)c2cccc(NC(=O)COc3ccccc3C#N)c2)c(=O)n(-c2ccccc2)n1C,-,2.2µM,0,4µM,1.3µM
CSc1ncnc2c1ncn2C1OC(CO)C(O)C1O (stereo not given),0,-,-,-,-
Cc1ccc(Cl)cc1N1CCN(C(=O)c2ccc(NS(=O)(=O)c3c(C)noc3C)cc2)CC1,0,0,0,0,0
COc1ccc(C2=NN(C(=O)CN3CCOCC3)C(c3nc4ccccc4[nH]3)C2)cc1 (stereo not given),?,0,?,?,15µM
COc1cc(OC)cc(-c2nnc(SCc3c(F)cccc3Cl)o2)c1,0,3.2µM,?,3.5µM,?
CN(C)C(=O)c1ccc(-c2ccc3ncnc(NC4CCNCC4)c3c2)cc1,0,-,-,-,-
O=C(Nc1ccc(F)cc1)C1CCN(c2nc3ccccc3nc2C(F)(F)F)CC1,-,-,-,-,0
O=C(/C=C/c1ccco1)Nc1ccccc1C(=O)O,12.6µM,2µM,10.3µM,2.82µM,2.69µM
CN(C(=O)CSc1nc2ncccc2o1)c1ccc(F)cc1,-,-,-,-,0
COc1ccc(Cl)c2sc(NC(=O)C3=COCCO3)nc12,-,0,?,0,?
Cc1ccc(C)c(N2CCN(C(=O)Cn3c(-c4cccs4)cc4ccccc43)CC2)c1,-,-,-,-,0
O=S(=O)(c1cccc2nsnc12)N1CCc2ccccc21,?,?,?,3.5µM,21µM
COc1cc2[nH]c(C(=O)N3CCc4ccccc43)cc2c(OC)c1OC,-,0,?,?,17µM
CC(C)(C)C1CCc2c(sc(NC(=O)Cn3nnc(-c4ccccc4Cl)n3)c2C#N)C1 (stereo not given),0,-,-,-,?
N/C(=N\OC(=O)COc1ccc(Cl)cc1Cl)c1cccnc1,?,0,?,0,6µM
CC1CCC(NC(=O)C(=O)Nc2ccc3c(c2)OCO3)CC1 (stereo not given),-,2µM,4.11µM,0.708µM,7.57µM
COc1ccc(NS(=O)(=O)c2cccc(C(=O)N/N=C/c3ccc4c(c3)OCCO4)c2)cc1,0,0,0,0,0
COc1cccc(CCNC(=O)c2c(O)nc3ccccn3c2=O)c1,0,-,-,-,0
COc1ccc(NC(=O)CCS(=O)(=O)c2ccc3nc(C)sc3c2)cc1Cl,-,-,-,-,0
Cc1ccc(OCCCCn2cnc3ccccc32)cc1,0,0,0,0,?
COc1ccc(/C=N/NC(=O)c2cc(C34CC5CC(CC(C5)C3)C4)[nH]n2)cc1O,0,0,?,0,15µM
CNc1ncc(C(=O)c2ccc(Cl)cc2)s1,12.6µM,3.55µM,?,2.82µM,10.7µM
CC(=O)Nc1ccc(OCc2nnc(-c3ccccc3)o2)cc1,-,0,0,0,0
CCOc1ccc(C(=S)N2CCCC2)cc1OC,0,0,0,0,0
CCn1cnc2c(=O)oc3ccc(S(=O)(=O)N4CCN(c5cc(C)ccc5C)CC4)cc3c21,0,-,-,-,0
SMILES,SMN2 splice enh,NPC1 promoter act,ELG1 genotoxic,Rab9 promoter act,FLuc modulator
COc1ccc(C(=O)/C=C/c2ccc(OC)c(COc3ccccc3F)c2)cc1,0,0,0,0,?
CCCC[C@@H]1C[C@H]1C(NC(=O)c1ccco1)c1ccccc1 (stereo not given in full),0,-,-,-,-
Cc1ccccc1CN1CCc2nc(Nc3ccc4c(c3)OCCO4)ncc2C1,-,-,-,-,13.5µM
CCOC(=O)Nc1cccc(C(=O)O)c1,12.6µM,?,0,?,0
CN(Cc1nccs1)C(=O)c1ccc2nc(Cc3ccccc3F)oc2c1,-,0,0,0,0
CC(C)CN1CC[C@@]2(CCCN(C(=O)c3ccco3)C2)C1,0,-,-,-,-
Cc1ccc(NC(=S)Nc2ccccn2)cc1C,-,0,0,?,17µM
O=C(c1cc(-c2cccs2)on1)N1CCN(c2ccc(F)cc2)CC1,0,0,0,0,24µM
COC(=O)CCC(=O)c1oc2ccc(OC)cc2c1N,?,2.5µM,3.7µM,4.5µM,3.4µM
COc1ccc(NC(=S)Nc2ccccn2)cc1,-,3.2µM,?,2.5µM,13µM
O=C(OC1Cc2c(O)cc(O)cc2OC1c1cc(O)c(O)c(O)c1)c1cc(O)c(O)c(O)c1 (stereo not given),0,-,-,-,-
